Source: PubChem
KCNH2 WT inh – KCNH2 (human, wildtype) channel inhibition. Q12809. U2OS, BacMam KCNH2, thallium flux FluxOr; stronger effect = lower value. activity change, % at 1.84 µM. hit rate 0.37% among 340,000;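 active = maximum activity change below -70%; inconclusive = maximum activity change between -70% and -50%; inactive = maximum activity change above -50%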; note: % is set by controls: 0 for no effect and ±100 for the full control effect
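U2OS cells were transduced with wild-type KCNH2 virus (2.03 x 10^8 / mL) for 4 h at room temperature, then cultured overnight at 37 C. Thallium flux was read with FluxOr dye. Rate constants were normalized to DMSO controls.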
TRPV1 PAM – enhances activation of the human vanilloid receptor TRPV1 | Q8NER1 | TRPV1-expressing cells, Fluo-8 calcium influx, capsaicin EC20 potentiation | potentiation, % at 8.33 µM | hit rate 0.02% among 320,000 | AID 540277; in the data active = potentiation above about 80%; inconclusive = between about 30% and that limit; note: 0% is about no effect
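TRPV1-expressing cells were cultured overnight at 35.5C and loaded with Fluo-8 calcium dye for 40 to 90 min at room temperature. After a 10 s baseline, compound was added and calcium influx was read kinetically for 3 min (ex 480/em 520 nm).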
KCNH2 3.1 block – blocks the human KCNH2 3.1 channel isoform; hit rate 0.95% among 340,000; U2OS KCNH2 3.1, thallium flux FluxOr; stronger effect = lower value; activity change, % (tested at about 1.8 µM);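 active = maximum activity change below -70%; inconclusive = maximum activity change from -70% to -50%; inactive = maximum activity change above -50%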;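 note: thallium influx rate constant from kinetic fluorescence after stimulation buffer; % is set by controls: 0 for no effect and ±100 for the full control effect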
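Kinetic fluorescence (2 min after stimulation buffer) measures Tl+ influx through KCNH2 3.1 expressed by viral transduction in U2OS cells; the rate constant is normalized against DMSO controls serving as positive and negative references.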
ClpP mod – qHTS Assay for Activators of ClpP. ATP-dependent Clp protease proteolytic subunit (Bacillus subtilis (strain 168)), P80244. purified B. subtilis ClpP, FRET peptide cleavage, 20 min. Potency, µM (top dose mostly 57.5 µM), for the others: top-dose activity change, negative = active. hit rate 1.9% among 340,000. AID 651965, 2013; active = well fitted falling curve with a large enough effect; inconclusive = small, poorly fitted or top-dose-only effect; inactive = no such curve, though single readings can be large or run the other way; note: potency is the fitted concentration of half-maximal effect; the source files actives as falling curves though it sought activators and does not explain the sign; nearly all actives have a fitted effect of over 65% in size
Target sequence (P80244 whole entry, looked up): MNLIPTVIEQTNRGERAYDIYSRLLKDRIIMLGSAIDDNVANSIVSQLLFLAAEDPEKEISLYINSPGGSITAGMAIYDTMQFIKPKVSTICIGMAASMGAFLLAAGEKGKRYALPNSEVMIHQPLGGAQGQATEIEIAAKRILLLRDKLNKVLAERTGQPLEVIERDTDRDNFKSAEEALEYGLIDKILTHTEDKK
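Purified B. subtilis ClpP, 10 microg/mL final in Tris/HCl pH8 with KCl, BSA, glycerol and Tween-20, cleaved an Abz/nitrotyrosine-quenched decapeptide. Fluorescence (ex 320, em 430) was read at 0 and 20 min at room temperature. Delta was normalized to 5.8 microM ADEP and DMSO/no-enzyme controls.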
TRPV1 agonist – human TRPV1 agonism. TRPV1-expressing cells, Fluo-8 calcium influx, agonist mode. activation, % at 8.33 µM. hit rate 0.19% among 320,000; in the data active = activation above about 80%; inconclusive = between about 30% and that limit; note: 0% is about no effect
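Cells expressing TRPV1 were dye-loaded with Fluo-8 and read kinetically: 10 s baseline, 3 min after compound (agonist portion), then 2 min after EC20 capsaicin (allosteric enhancer portion). Calcium-bound dye fluorescence at 480/520 nm.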
p53 reactivator – restores transcriptional activity of mutant p53 | H1299 p53-A138V BP100-luciferase reporter, luminescence, 24 h | Potency, µM (series often up to 92.2 µM), without a hit: at the highest dose activity change, positive = activation, usual class: activators | hit rate 0.063% among 320,000 | AID 504706; active = well fitted activation curve with a large enough effect; inconclusive = small, poorly fitted or top-dose-only effect; inactive = no such curve, though single readings can be large or run the other way; note: potency is the fitted concentration of half-maximal effect; % of control where 0% means no effect; nearly all actives have a fitted effect of over 45% in size
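p53-null H1299 cells stably carrying temperature-sensitive p53-A138V and a BP100-luciferase reporter were pinned with compounds (4-point, 1:5 series) and held 24 hrs at 37 deg C. Luminescence was read 10 min after detection reagent.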
* = called active by the depositor. Sampled rows, rich in hits. Any-hit rate of the full collection: about 2.6%.

`O=C(COc1ccccc1-c1nc(-c2ccccc2)no1)Nc1ccc([N+](=O)[O-])cc1` gave ClpP mod 1%.
CCCC[C@]12Cc3ccccc3C(O1)c1c(cc(-c3ccccc3)oc1=O)O2 was read as TRPV1 PAM inactive and TRPV1 agonist inconclusive.
CCOC(=O)N1CCN(Cc2nc(N)nc(Nc3ccc(Oc4ccccc4)cc3)n2)CC1 was read as KCNH2 WT inh -32, TRPV1 PAM 19, KCNH2 3.1 block -89*, ClpP mod -1%, TRPV1 agonist -2 and p53 reactivator -10%.
For CCOc1ccc(-c2nc3c(C#N)c[nH]n3c2NC2CCCCC2)cc1 the results were ClpP mod 1%.
`CC(OC(=O)CCNS(=O)(=O)c1ccccc1)C(=O)Nc1ccc(S(=O)(=O)N2CCCCC2)cc1` (configuration not stated) gave KCNH2 WT inh -10, KCNH2 3.1 block 17 and ClpP mod -1%.
For COCCOC(=O)C1=C(C)NC2=C(C(=O)CC(C)(C)C2)C1c1cccnc1 (configuration not stated) the results were KCNH2 WT inh 5, TRPV1 PAM -3, KCNH2 3.1 block 9, ClpP mod 28µM*, TRPV1 agonist -3 and p53 reactivator -4%.
`COCC(C)OC(=O)C(C#N)c1nc2ccccc2nc1N1CCN(Cc2ccccc2)CC1` (configuration not stated) gave KCNH2 WT inh 12, KCNH2 3.1 block -26, ClpP mod -17% and p53 reactivator -12%.
For Cc1c(NC2=NC3(CCCCC3)Cc3ccccc32)c(=O)n(C)n1-c1ccccc1 the results were KCNH2 WT inh -172*, TRPV1 PAM 5, KCNH2 3.1 block -194*, ClpP mod -1%, TRPV1 agonist -1 and p53 reactivator 14%.
For COc1ccc2cc(C3CC(c4ccco4)=NN3S(=O)(=O)c3ccccc3)c(Cl)nc2c1 (configuration not stated) the results were KCNH2 WT inh -8, TRPV1 PAM 15, KCNH2 3.1 block -83*, ClpP mod -8%, TRPV1 agonist 4 and p53 reactivator -8%.
`CCN1CCN(C(c2cccs2)C(C)NS(=O)(=O)c2ccc(C)cc2)CC1` (configuration not stated) gave TRPV1 PAM 17, KCNH2 3.1 block -76*, ClpP mod 1%, TRPV1 agonist 0 and p53 reactivator 2%.
`COc1ccc(CCNC(=O)COC(=O)CCC(=O)c2ccc(F)cc2)cc1OC` gave KCNH2 WT inh -3, TRPV1 PAM -2, KCNH2 3.1 block 33, ClpP mod 32µM*, TRPV1 agonist 0 and p53 reactivator 4%.
`CCOc1ccc(CCNC(=O)c2oc(=O)c3ccccc3c2-c2ccc(C)cc2)cc1OCC` gave ClpP mod -6%.
For CCC(Oc1ccccc1)C(=O)N1CCC(C(N)=O)CC1 (configuration not stated) the results were KCNH2 WT inh -109*, KCNH2 3.1 block -2, ClpP mod 1% and p53 reactivator inconclusive.
`CC(=O)Nc1ccc(-c2cc(-c3ccc(NC(C)=O)cc3)nc(-c3ccc(NC(C)=O)cc3)n2)cc1` gave KCNH2 WT inh -5, TRPV1 PAM -7, KCNH2 3.1 block 16, ClpP mod 5.6µM*, TRPV1 agonist 0 and p53 reactivator -7%.
C#CCOc1ccc(C2C(C(=O)OC)=C(C)NC3=C2C(=O)c2ccccc23)cc1OCC (configuration not stated) was read as ClpP mod 0%.
Cc1cccn2c(=O)c3cc(C(=O)NCCc4ccccc4)c(=N)n(CCCn4ccnc4)c3nc12 was read as KCNH2 WT inh -10, TRPV1 PAM 4, KCNH2 3.1 block 7, ClpP mod 18µM*, TRPV1 agonist -2 and p53 reactivator 10%.
Screening Cc1ccc(S(=O)(=O)N2CCN(C(=O)C3CC(=O)N(c4ccc5c(c4)OCCO5)C3)CC2)cc1 (configuration not stated) returned KCNH2 WT inh -9, TRPV1 PAM 12, KCNH2 3.1 block -12, ClpP mod -2%, TRPV1 agonist 2 and p53 reactivator 0%.
`CN1CCN(c2ccc(S(=O)(=O)N3CCCCC3)cc2NC(=O)c2ccc3ccccc3c2)CC1` gave KCNH2 WT inh -6, TRPV1 PAM -13, KCNH2 3.1 block -13, ClpP mod 20µM*, TRPV1 agonist 0 and p53 reactivator -9%.
`CCOc1ccc(S(=O)(=O)NCc2ccc(OC)cc2)c2cccnc12` gave KCNH2 WT inh -7, TRPV1 PAM 2, KCNH2 3.1 block 20, ClpP mod -6%, TRPV1 agonist -2 and p53 reactivator -11%.
`Nc1ccc(/C=C/c2nc3ccccc3s2)cc1` gave ClpP mod -2%.
For OC1(c2ccc(Cl)cc2)CCN(Cc2cn[nH]c2-c2ccc(F)cc2)CC1 the results were KCNH2 WT inh -6, TRPV1 PAM -6, KCNH2 3.1 block -88*, TRPV1 agonist 1 and p53 reactivator -6%.
For Cc1ccc(C(=O)NC2CCCCCCC2)cc1S(=O)(=O)N1CCOCC1 the results were KCNH2 WT inh 40, TRPV1 PAM -8, KCNH2 3.1 block -7, ClpP mod 1%, TRPV1 agonist inconclusive and p53 reactivator 22%.
Screening Fc1cccc(Cl)c1Cn1nnc(-c2ccc(N3CCOCC3)cc2)n1 returned KCNH2 WT inh -5, TRPV1 PAM 13, KCNH2 3.1 block -5, ClpP mod -4%, TRPV1 agonist 6 and p53 reactivator 5%.
CC/C(=N\NC(=O)CNC(=O)/C=C/c1ccc(OC)cc1)c1ccccc1 was read as KCNH2 WT inh -136*, TRPV1 PAM -14, KCNH2 3.1 block 25, TRPV1 agonist -1 and p53 reactivator 5%.
Cc1ccc(NC(=O)c2cc3c([nH]c2=O)CC(c2ccccc2)CC3=O)cc1 (configuration not stated) was read as ClpP mod 4%.
CC1CCN(CCCCOc2ccc(C(C)(C)C)cc2)CC1 was read as KCNH2 WT inh -20, TRPV1 PAM 1, KCNH2 3.1 block -75*, ClpP mod 0%, TRPV1 agonist -2 and p53 reactivator 0%.
Screening O=C(CN1CCN(C(=O)CNC(=O)c2ccc(-c3ccccc3)cc2)CC1)Nc1ccccc1Cl returned KCNH2 WT inh 15, KCNH2 3.1 block -84* and ClpP mod -17%.
For Cn1nnnc1SCC(=O)Nc1ccccc1Cc1ccccc1 the results were KCNH2 WT inh -4, TRPV1 PAM 8, KCNH2 3.1 block -42, ClpP mod -1%, TRPV1 agonist 0 and p53 reactivator 0%.
O=C(Cc1cccc(NC(=O)C2CCCN(C(=O)C3CCCC3)C2)c1)Nc1ccc(C(=O)N2CCCCC2)cc1 (configuration not stated) was read as KCNH2 WT inh 6, KCNH2 3.1 block 6 and ClpP mod 0%.
